# Measurements: article PMC5540273 (PLoS ONE, 2017)
# Test system: AURKA
# Settings: concentration: 1 μM, replicates: in singlicate; n = 1
# 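Note: KINOMEscan kinase panel screen.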
row,SMILES,%Inh
1,CCC(=O)c1c(-c2ccccc2)c2cc(Cl)ccc2c(=O)n1Cc1cc(S(C)(=O)=O)n(CC(F)F)n1,0%
2,CCC(=O)c1c(-c2ccccc2)c2cc(Cl)ccc2c(=O)n1Cc1cc(S(C)(=O)=O)n(CC(N)=O)n1,0%
3,O=C(Nc1ccc2c(c1)OCO2)NC1CCN(c2ccnc(NCc3ccc(F)cc3)n2)CC1 [GSK1379859],11%
4,Cn1c(=O)c(F)c(Nc2ccc(I)cc2F)c2c(=O)n(OC[C@H](O)CO)cnc21,0%
5,Nc1nccc2scc(-c3ccc4c(c3)CCN4C(=O)Cc3ccccc3)c12 [GSK2576924],9%
6,O=C(NCCNc1ccnc(Nc2ccc(F)cc2)n1)Nc1ccc2c(c1)OCO2 [GSK1379882],28%
7,CCS(=O)c1ccc(-c2coc3ccc(-c4nnc(C)o4)cc23)cc1 (centres unmarked),16%
8,Cc1cccc(-c2cc(-c3c[nH]nc3-c3ccccn3)ccn2)c1 [GW679395],8%
9,CN1C(=O)C(Nc2ccccc2)=C(c2ccccc2)C1=O [SB-300079],0%
10,COc1cccc(-n2cnc3c(N)ncnc32)c1 [SKF-97416],0%
11,COc1ccc(CNC(=O)NC2CCN(c3ccnc(Nc4ccc(F)cc4)n3)C2)cc1 (centres unmarked) [GSK1379706],35%
12,Nc1n[nH]c2nnc(-c3ccccc3)c(-c3ccccc3)c12 [GW554060],0%
13,Cc1nnc(-c2ccc3ncn(-c4ccc(S(C)=O)cc4)c3c2)o1 (centres unmarked),21%
14,CCn1c(-c2nonc2N)nc2ccccc21 [SB-693162/GW549034],27%
